# In PubChem BioAssay AID1159580 (chemical genetic matrix, 2015):
# Out of some 5,500 compounds screened, about 2,000 (36%) were called active. Roughly 18% stayed inconclusive and do not appear here. The list shows a part of the results. Values without a mark were called inactive. Rule as the data show it: active = normalized growth mostly below about 0.91 (no sharp cut-off); inconclusive = no clear call, values can overlap the other calls; inactive = mostly above about 0.92.
# Assay: chemical genetic growth profiling, strain panel (AID 1159580);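 also: tested at 20 µM; growth read once vehicle control cultures reached saturation at 30 °C; 1 = growth at the plate median or of vehicle wells; lower values mean less growth of the strain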
# Details: S. cerevisiae deletion strains, growth OD
compound,measurement,setting,value
Cc1cccc(NC(=S)N/N=C\c2ccc(F)cc2)c1,normalized growth,"locus YAR019C, strain CDC15, active compounds read low",0.96
same,normalized growth,"locus YBL105C, strain PKC1, active compounds read low",0.966
same,normalized growth,"locus YBR135W, strain CKS1, active compounds read low",0.966
same,normalized growth,"locus YBR136W, strain MEC1, active compounds read low",0.965
same,normalized growth,"locus YBR160W, strain CDC28, active compounds read low",0.958
same,normalized growth,"locus YDL017W, strain CDC7, active compounds read low",0.958
same,normalized growth,"locus YDL028C, strain MPS1, active compounds read low",0.958
same,normalized growth,"locus YDL101C, strain DUN1, active compounds read low",0.967
same,normalized growth,"locus YDL108W, strain KIN28, active compounds read low",0.962
same,normalized growth,"locus YDL132W, strain cdc53, active compounds read low",0.934
same,normalized growth,"locus YDL214C, strain PRR2, active compounds read low",0.867
same,normalized growth,"locus YDR052C, strain DBF4, active compounds read low",0.956
same,normalized growth,"locus YDR054C, strain cdc34, active compounds read low",0.938
same,normalized growth,"locus YDR226W, strain ADK1, active compounds read low",0.952
same,normalized growth,"locus YDR477W, strain SNF1, active compounds read low",0.835
same,normalized growth,"locus YER123W, strain YCK3, active compounds read low",0.806
same,normalized growth,"locus YER133W, strain GLC7, active compounds read low",0.847
same,normalized growth,"locus YFL009W, strain cdc4, active compounds read low",0.953
same,normalized growth,"locus YFL029C, strain CAK1, active compounds read low",0.954
same,normalized growth,"locus YFR003C, strain YPI1, active compounds read low",0.972
same,normalized growth,"locus YFR019W, strain FAB1, active compounds read low",0.919
same,normalized growth,"locus YFR028C, strain CDC14, active compounds read low",0.954
same,normalized growth,"locus YGR040W, strain KSS1, active compounds read low",0.824
same,normalized growth,"locus YGR052W, strain FMP48, active compounds read low",0.871
same,normalized growth,"locus YGR092W, strain DBF2, active compounds read low",0.691
same,normalized growth,"locus YHR030C, strain SLT2, active compounds read low",0.821 (active)
same,normalized growth,"locus YHR079C, strain IRE1, active compounds read low",0.762
same,normalized growth,"locus YHR082C, strain KSP1, active compounds read low",0.825
same,normalized growth,"locus YHR205W, strain SCH9, active compounds read low",0.874
same,normalized growth,"locus YIL147C, strain SLN1, active compounds read low",0.963
same,normalized growth,"locus YJL095W, strain BCK1, active compounds read low",0.834
same,normalized growth,"locus YJL128C, strain PBS2, active compounds read low",0.98
same,normalized growth,"locus YJL157C, strain FAR1, active compounds read low",0.876
same,normalized growth,"locus YJR016C, strain ILV3, active compounds read low",0.961
same,normalized growth,"locus YJR066W, strain TOR1 (second series), active compounds read low",0.601 (active)
same,normalized growth,"locus YJR066W, strain TOR1, active compounds read low",0.773
same,normalized growth,"locus YKL048C, strain ELM1, active compounds read low",0.919
same,normalized growth,"locus YKL067W, strain YNK1, active compounds read low",0.9
same,normalized growth,"locus YKL101W, strain HSL1, active compounds read low",0.884
same,normalized growth,"locus YKL193C, strain SDS22, active compounds read low",0.961
same,normalized growth,"locus YKL203C, strain TOR2, active compounds read low",0.844
same,normalized growth,"locus YLR113W, strain HOG1, active compounds read low",0.847 (active)
same,normalized growth,"locus YLR133W, strain CKI1, active compounds read low",0.847
same,normalized growth,"locus YLR403W, strain SFP1, active compounds read low",0.789
same,normalized growth,"locus YML070W, strain DAK1, active compounds read low",0.88
same,normalized growth,"locus YMR001C, strain CDC5, active compounds read low",0.965
same,normalized growth,"locus YMR205C, strain PFK2 (second series), active compounds read low",0.879
same,normalized growth,"locus YMR277W, strain FCP1, active compounds read low",0.958
same,normalized growth,"locus YNL006W, strain LST8, active compounds read low",0.967
same,normalized growth,"locus YNL020C, strain ARK1, active compounds read low",0.853
same,normalized growth,"locus YNL161W, strain CBK1, active compounds read low",0.969
same,normalized growth,"locus YNL183C, strain NPR1, active compounds read low",0.749
same,normalized growth,"locus YNL207W, strain RIO2, active compounds read low",0.946
same,normalized growth,"locus YNL222W, strain SSU72, active compounds read low",0.965
same,normalized growth,"locus YNL307C, strain MCK1 (second series), active compounds read low",0.788
same,normalized growth,"locus YOL078W, strain AVO1, active compounds read low",0.953
same,normalized growth,"locus YOL136C, strain PFK27, active compounds read low",0.844
same,normalized growth,"locus YOR061W, strain CKA2, active compounds read low",0.839
same,normalized growth,"locus YOR119C, strain RIO1, active compounds read low",0.915
same,normalized growth,"locus YOR231W, strain MKK1, active compounds read low",0.843
same,normalized growth,"locus YOR329C, strain SCD5, active compounds read low",0.959
same,normalized growth,"locus YPL031C, strain PHO85, active compounds read low",0.794
same,normalized growth,"locus YPL153C, strain RAD53, active compounds read low",0.773
same,normalized growth,"locus YPL204W, strain HRR25, active compounds read low",0.795
same,normalized growth,"locus YPL209C, strain IPL1, active compounds read low",0.964
same,normalized growth,"locus YPL256C, strain CLN2, active compounds read low",0.843 (active)
same,normalized growth,"locus YPR025C, strain CCL1, active compounds read low",0.961
same,normalized growth,"locus YPR106W, strain ISR1, active compounds read low",0.968
same,normalized growth,"locus YPR111W, strain DBF20, active compounds read low",0.965
same,normalized growth,"strain NNK1, active compounds read low",0.967
same,normalized growth,"strain TSCII, active compounds read low",0.961
